Measurements published in the supplement of paper PMC10515830.
Where a name gives a salt, the structure may show the parent alone.

Assays:
Conditions in all cases: 10 µM; exposure time 6 h
[1] = tested on: Danio rerio larvae (5 dpf); experiment: difference in excitability vs DMSO (percentage points); higher = more excitable than DMSO
In short: (§1)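 In 96-well plates, 48 wild-type zebrafish larvae aged 5 dpf per compound received 100 µL egg water with library compound at 10 µM final for 6 h. Three hours into this, a 3-h programme of moving lines and 100 ms, 400Hz tones ran at 28.5 ℃ while plates were photographed every 6 s. Z-LaP Tracker scored the behaviours, and each is given as the compound mean minus the vehicle control mean in percentage points.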

[2] = tested on: Danio rerio larvae (5 dpf); experiment: difference in startle response vs DMSO (percentage points); higher = stronger startle than DMSO
In short: as §1

[3] = tested on: Danio rerio larvae (5 dpf); experiment: difference in activity during first hour vs DMSO (percentage points); higher = more activity than DMSO
In short: as §1

[4] = tested on: Danio rerio larvae (5 dpf); experiment: difference in habituation to acoustic stimuli vs DMSO (percentage points); higher = more habituation than DMSO
In short: as §1

[5] = tested on: Danio rerio larvae (5 dpf); experiment: difference in combined optomotor response to red, green and blue moving lines vs DMSO (percentage points); higher = stronger optomotor response than DMSO
In short: as §1

Structure (SMILES) | difference in excitability [1] | difference in startle response [2] | difference in activity during first hour [3] | difference in habituation to acoustic stimuli [4] | difference [5]
CNC(=O)c1ccc(N2C(=S)N(c3cnc(C#N)c(C(F)(F)F)c3)C(=O)C23CCC3)cc1F | -1.56 | -1.13 | 6.27 | 0.499 | 11.9
C[C@]12CCC3=C4CCC(=O)C=C4CC[C@H]3[C@@H]1CC[C@@]2(O)CC#N [Dienogest] | 6.14 | -3.1 | 11.2 | 4.78 | 1.22
CC1(C)S[C@@H]2[C@H](NC(=O)COc3ccccc3)C(=O)N2[C@H]1C(=O)O [Penicillin V (potassium salt)] | -4.2 | 2.03 | 11 | 4.18 | -1.93
CCOCCn1c(N2CCCN(C)CC2)nc2ccccc21 [Emedastine (fumarate)] | 5.25 | 8.02 | 5.05 | 0.658 | -3.97
CC(=O)O[C@H]1C[C@@H]2CC[C@@H]3[C@H](CC[C@@]4(C)[C@H]3C[C@H]([N+]3(C)CCCCC3)[C@@H]4OC(C)=O)[C@@]2(C)C[C@@H]1N1CCCCC1 [Vecuronium (bromide)] | 11.8 | -0.798 | -6.01 | 3.25 | -1.83
CC[C@H](C)C(=O)O[C@H]1C[C@@H](C)C=C2C=C[C@H](C)[C@H](CC[C@@H]3C[C@@H](O)CC(=O)O3)[C@H]21 [Lovastatin] | 9.79 | 2.77 | 7.75 | -0.0098 | 1.09
CC(CN(C)C)CN1c2ccccc2CCc2ccccc21 (stereo not given) [Trimipramine (maleate)] | 12.5 | -3.72 | -0.632 | -5.79 | 0.935
COc1cc2c(cc1Cc1cccc(Cl)c1F)c(=O)c(C(=O)O)cn2[C@H](CO)C(C)C [Elvitegravir] | 4.89 | -9.84 | 6.05 | 0.943 | -4.56
Cc1ccccc1C(=O)Nc1ccc(C(=O)N2CCCC(O)c3cc(Cl)ccc32)c(C)c1 (stereo not given) [Tolvaptan] | 11 | 1.76 | 15.8 | -0.912 | 5.47
NS(=O)(=O)c1cc2c(cc1Cl)N=CNS2(=O)=O [Chlorothiazide] | -0.0236 | -3.29 | 3.22 | 6.65 | -5.74
COCC(=O)Nc1c(I)c(C(=O)NCC(O)CO)c(I)c(C(=O)N(C)CC(O)CO)c1I (stereo not given) [Iopromide] | 3 | -1.37 | 11.3 | 1.33 | 5.16
CC1=C(/C=C/C(C)=C\C=C\C(C)=C\C(=O)O)C(C)(C)CCC1 [9-cis-Retinoic Acid] | 5.5 | -1.66 | 5.1 | 10.2 | 2.9
C[C@H](N)[C@H](O)c1cccc(O)c1 [Metaraminol (tartrate)] | 3.23 | 5.35 | -15.4 | -0.886 | -6.91
CCC1(c2ccccc2)C(=O)NCNC1=O [Primidone] | 3.77 | 4.38 | 11.2 | -0.65 | 9.02
N=C(N)NC(=O)c1nc(Cl)c(N)nc1N [Amiloride (hydrochloride) (hydrate)] | 10.2 | -1.2 | -3.37 | 2.2 | 2.45
CN(C)CCOC(=O)C(c1ccccc1)C1(O)CCCC1 (stereo not given) [Cyclopentolate (hydrochloride)] | -10.4 | -4.29 | -7.59 | -2.76 | -2.74
C=CC[C@@H]1/C=C(\C)C[C@H](C)C[C@H](OC)[C@H]2O[C@@](O)(C(=O)C(=O)N3CCCC[C@H]3C(=O)O[C@H](/C(C)=C/[C@@H]3CC[C@@H](O)[C@H](OC)C3)[C@H](C)[C@@H](O)CC1=O)[C@H](C)C[C@@H]2OC | 27 | -6.28 | 5.28 | -10.2 | -13.7
CC1=C(C(=O)O)N2C(=O)[C@@H](NC(=O)[C@H](N)c3ccc(O)cc3)[C@H]2SC1 [Cefadroxil (hydrate)] | 4.89 | -1.88 | 6.54 | -3.34 | 7.44
Nc1ncn([C@@H]2O[C@H](CO)[C@@H](O)[C@H]2O)c(=O)n1 [5-Azacytidine] | 6.01 | -4.41 | -3.91 | -4.6 | 0.0811
CC(C)Cn1cnc2c(N)nc3ccccc3c21 [Imiquimod] | -4.08 | 8.27 | -15 | -2.3 | -3.49
CC(=O)OC[C@H]1O[C@@H]([S-])[C@H](OC(C)=O)[C@@H](OC(C)=O)[C@@H]1OC(C)=O.CCP(CC)CC.[Au+] [Auranofin] | 6.43 | -4.17 | 11 | 2.14 | -5.02
COC(=O)N[C@H](C(=O)N1CCC[C@H]1c1nc(-c2ccc3c(c2)O[C@@H](c2ccccc2)n2c-3cc3cc(-c4c[nH]c([C@@H]5CCCN5C(=O)[C@@H](NC(=O)OC)C(C)C)n4)ccc32)c[nH]1)C(C)C [Elbasvir] | 9.31 | -11.8 | 0.959 | 5.9 | 1.3
Cc1cc(Nc2ncc(Cl)c(Nc3ccccc3S(=O)(=O)C(C)C)n2)c(OC(C)C)cc1C1CCNCC1 [Ceritinib] | 23.6 | -3.09 | -7.86 | -6.25 | -1.6
CN(C)CCC(c1ccc(Cl)cc1)c1ccccn1 (stereo not given) [Chlorpheniramine (maleate)] | 1.12 | -4.13 | -11.1 | -6.14 | -4.02
